# Where a name gives a salt, the structure may show the parent alone. ± gives the standard deviation of the averaged measurements.
# What was measured:
# Assay in all cases: growth (OD600 after 10 h); higher = more growth (less inhibition)
# [1] = system: E. coli TESEC Alr+ wild-type control; conditions: compound 0.1 mM; raw OD600 reference: median of DMSO wells 0.241, cell-free background 0.041
# Method: (§1)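 TESEC Mtb Alr E. coli, or the Alr+ wild-type control, in 384-well plates with Prestwick library compounds at 0.1 mM and 1% DMSO, across arabinose induction levels of 1E3 to 1E7 nM. Growth is read as OD600 after 10 h at 37 °C in triplicate biological replicates.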
# E. coli TESEC Mtb Alr [2] = conditions: compound 0.1 mM
# Method: as §1
# E. coli TESEC Mtb Asd = conditions: compound 0.1 mM
# Method: (§2)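 TESEC E. coli strains in which the native enzyme is deleted and replaced by arabinose-inducible Mtb Asd, DapB, CysH or TrpD, each grown in its selective medium. Strains were screened against the Prestwick library at 0.1 mM and 1% DMSO in 384-well format at low and high arabinose induction. Growth is read as OD600 after 10 h in triplicate.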
# E. coli TESEC Mtb DapB = conditions: compound 0.1 mM
# Method: as §2
# [3] = system: E. coli TESEC Alr+ wild-type control; conditions: compound 0.1 mM; raw OD600 reference: median of DMSO wells 0.49, cell-free background 0.052
# Method: (§3)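 TESEC Mtb Alr E. coli (ΔaraC ΔtolC ΔentC Δalr ΔdadX, arabinose-inducible Mtb Alr) or the Alr+ wild-type control strain, grown in defined M9-fructose medium without D-alanine in 96-well plates with Prestwick library compounds at 0.1 mM and 1% DMSO. Low Alr induction is 0.1 µM arabinose and high induction is 10 mM arabinose.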
# E. coli TESEC Mtb Alr [4] = conditions: compound 0.1 mM; remark: listed apart in the source
# Method: as §3
# [5] = arabinose 1000 nM, raw OD600 reference: median of DMSO wells 0.294, cell-free background 0.041
# [6] = arabinose 10000 nM, raw OD600 reference: median of DMSO wells 0.264, cell-free background 0.041
# [7] = arabinose 100000 nM, raw OD600 reference: median of DMSO wells 0.201, cell-free background 0.041
# [8] = arabinose 1000000 nM, raw OD600 reference: median of DMSO wells 0.193, cell-free background 0.041
# [9] = arabinose 10000000 nM, raw OD600 reference: median of DMSO wells 0.146, cell-free background 0.041
# [10] = arabinose induction (level): High, raw OD600 reference: median of DMSO wells 0.331, cell-free background 0.041
# [11] = arabinose induction (level): Low, raw OD600 reference: median of DMSO wells 0.417, cell-free background 0.041
# [12] = arabinose induction (level): High, raw OD600 reference: median of DMSO wells […], cell-free background 0.041
# [13] = arabinose induction (level): Low, raw OD600 reference: median of DMSO wells 0.227, cell-free background 0.041
# [14] = arabinose 100 nM, raw OD600 reference: median of DMSO wells 0.413, cell-free background 0.052
# [15] = arabinose 10000000 nM, raw OD600 reference: median of DMSO wells […], cell-free background 0.052
Structure (SMILES),growth [1],growth (E. coli TESEC Mtb Alr [2]; [5]),growth (E. coli TESEC Mtb Alr [2]; [6]),growth (E. coli TESEC Mtb Alr [2]; [7]),growth (E. coli TESEC Mtb Alr [2]; [8]),growth (E. coli TESEC Mtb Alr [2]; [9]),growth (E. coli TESEC Mtb Asd; [10]),growth (E. coli TESEC Mtb Asd; [11]),growth (E. coli TESEC Mtb DapB; [12]),growth (E. coli TESEC Mtb DapB; [13]),growth [3],growth (E. coli TESEC Mtb Alr [4]; [14]),growth (E. coli TESEC Mtb Alr [4]; [15])
O=C(Cn1ccnc1[N+](=O)[O-])NCCO [Etanidazole],0.2444 ± 0.00084,0.306 ± 0.015,0.258 ± 0.0028,0.213 ± 0.0053,0.178 ± 0.0091,0.138 ± 0.0056,0.318 ± 0.027,0.423 ± 0.0082,0.202 ± 0.006,0.232 ± 0.0081,0.471 ± 0.019,0.406 ± 0.012,0.358 ± 0.016
CCc1cc(Cl)c(OC)c(C(=O)NC[C@@H]2CCCN2CC)c1O [S(-)Eticlopride hydrochloride],0.191 ± 0.013,0.242 ± 0.024,0.271 ± 0.0095,0.17 ± 0.0077,0.122 ± 0.0019,0.163 ± 0.0043,0.189 ± 0.015,0.356 ± 0.07,0.181 ± 0.011,0.259 ± 0.0028,0.567 ± 0.012,0.399 ± 0.0083,0.272 ± 0.021
N[C@@H](Cc1cc(I)c(Oc2ccc(O)c(I)c2)c(I)c1)C(=O)O [Liothyronine],0.18 ± 0.012,0.211 ± 0.012,0.2 ± 0.0047,0.177 ± 0.0039,0.134 ± 0.0031,0.162 ± 0.003,0.32 ± 0.038,0.152 ± 0.017,0.232 ± 0.0046,0.264 ± 0.017,0.36 ± 0.023,0.373 ± 0.035,0.272 ± 0.015
Cc1[nH]cnc1CN1CCc2c(c3ccccc3n2C)C1=O [Alosetron hydrochloride],0.197 ± 0.0093,0.26 ± 0.0044,0.233 ± 0.014,0.225 ± 0.0049,0.178 ± 0.008,0.1498 ± 0.001,0.287 ± 0.076,0.263 ± 0.027,0.196 ± 0.017,0.262 ± 0.041,0.563 ± 0.075,0.387 ± 0.012,0.289 ± 0.0097
COc1ccc(-c2ccc(=N)n(CCCC(=O)O)n2)cc1 [Gabazine bromide],0.247 ± 0.012,0.279 ± 0.029,0.262 ± 0.007,0.225 ± 0.027,0.19 ± 0.0086,0.148 ± 0.0044,0.232 ± 0.02,0.342 ± 0.055,0.206 ± 0.0056,0.208 ± 0.021,0.599 ± 0.11,0.402 ± 0.0095,0.341 ± 0.0049
Clc1ccc(C(Cn2ccnc2)OCc2ccsc2Cl)c(Cl)c1 (stereo not drawn) [Tioconazole],0.04147 ± 0.00032,0.0412 ± 0.0011,0.0461 ± 0.00071,0.04173 ± 0.00029,0.0443 ± 0.00052,0.04223 ± 0.00035,0.0476 ± 0.0011,0.0482 ± 0.0016,0.0486 ± 0.00086,0.0575 ± 0.017,0.0501 ± 0.00075,0.0561 ± 0.0097,0.051 ± 0.00017
CN1C(C(=O)Nc2ccccn2)=C(O)c2sccc2S1(=O)=O [Tenoxicam],0.195 ± 0.0081,0.238 ± 0.0097,0.223 ± 0.0086,0.212 ± 0.0097,0.152 ± 0.0064,0.139 ± 0.0027,0.281 ± 0.11,0.223 ± 0.01,0.185 ± 0.0085,0.18 ± 0.0088,0.493 ± 0.051,0.375 ± 0.05,0.277 ± 0.01
COc1ccc(C(=O)NCc2ccc(OCCN(C)C)cc2)cc1OC [Itopride],0.241 ± 0.0038,0.298 ± 0.0084,0.268 ± 0.011,0.229 ± 0.029,0.176 ± 0.0056,0.159 ± 0.0051,0.303 ± 0.083,0.365 ± 0.11,0.228 ± 0.028,0.268 ± 0.025,0.475 ± 0.063,0.407 ± 0.015,0.349 ± 0.0081
COc1ncnc(NS(=O)(=O)c2ccc(N)cc2)c1OC [Sulfadoxine],0.2282 ± 0.0012,0.28 ± 0.0075,0.251 ± 0.0051,0.192 ± 0.021,0.174 ± 0.007,0.14 ± 0.0077,0.306 ± 0.058,0.382 ± 0.062,0.195 ± 0.0074,0.237 ± 0.0097,0.594 ± 0.022,0.4331 ± 0.0033,0.306 ± 0.007
O=C1[C@H]2CCCC[C@H]2C(=O)N1CCCCN1CCN(c2nsc3ccccc23)CC1 [Perospirone],0.131 ± 0.0041,0.225 ± 0.0052,0.257 ± 0.0052,0.146 ± 0.0072,0.103 ± 0.0012,0.1416 ± 0.00075,0.188 ± 0.026,0.369 ± 0.015,0.174 ± 0.013,0.241 ± 0.037,0.432 ± 0.016,0.419 ± 0.0096,0.29 ± 0.027
CCOC(=O)c1ccc(OC(=O)CCCCCNC(=N)N)cc1 [Gabexate mesilate],0.15 ± 0.014,0.179 ± 0.0036,0.158 ± 0.0034,0.109 ± 0.0039,0.0891 ± 0.0033,0.14 ± 0.0019,0.135 ± 0.015,0.147 ± 0.017,0.177 ± 0.0061,0.16 ± 0.011,0.495 ± 0.029,0.396 ± 0.013,0.123 ± 0.0081
CC(COc1ccccc1)NC(C)C(O)c1ccc(O)cc1 (stereo not drawn) [Isoxsuprine hydrochloride],0.224 ± 0.0098,0.29 ± 0.014,0.256 ± 0.003,0.183 ± 0.011,0.156 ± 0.0029,0.157 ± 0.0078,0.25 ± 0.081,0.402 ± 0.079,0.202 ± 0.042,0.271 ± 0.028,0.5 ± 0.066,0.413 ± 0.0062,0.34 ± 0.02
C[C@@H]1C[C@H]2[C@@H]3CCC4=CC(=O)C=C[C@]4(C)[C@@]3(Cl)[C@@H](O)C[C@]2(C)[C@@]1(OC(=O)c1ccco1)C(=O)CCl [Mometasone furoate],0.203 ± 0.0057,0.259 ± 0.031,0.223 ± 0.011,0.161 ± 0.0059,0.0878 ± 0.0027,0.152 ± 0.013,0.198 ± 0.049,0.329 ± 0.082,0.297 ± 0.12,0.212 ± 0.06,0.498 ± 0.036,0.415 ± 0.013,0.244 ± 0.0054
CCCCNc1ccc(C(=O)OCCN(C)C)cc1,0.208 ± 0.0034,0.273 ± 0.006,0.255 ± 0.003,0.186 ± 0.0077,0.166 ± 0.0023,0.146 ± 0.0066,0.266 ± 0.033,0.354 ± 0.021,0.174 ± 0.019,0.186 ± 0.0082,0.468 ± 0.0089,0.396 ± 0.019,0.346 ± 0.018
CC1(C)O[C@@H]2C[C@H]3[C@@H]4C[C@H](F)C5=CC(=O)C=C[C@]5(C)[C@@]4(F)[C@@H](O)C[C@]3(C)[C@]2(C(=O)CO)O1 [Fluocinolone acetonide],0.174 ± 0.0075,0.262 ± 0.01,0.263 ± 0.0058,0.153 ± 0.0083,0.146 ± 0.0019,0.144 ± 0.0033,0.198 ± 0.02,0.401 ± 0.017,0.188 ± 0.019,0.239 ± 0.039,0.591 ± 0.015,0.409 ± 0.0053,0.274 ± 0.0057
CCc1ccc(CCOc2ccc(CC3SC(=O)NC3=O)cc2)nc1 (stereo not drawn) [Pioglitazone],0.225 ± 0.0024,0.268 ± 0.012,0.267 ± 0.0054,0.176 ± 0.0064,0.164 ± 0.002,0.15 ± 0.0092,0.292 ± 0.045,0.334 ± 0.04,0.191 ± 0.0045,0.191 ± 0.011,0.577 ± 0.076,0.426 ± 0.018,0.358 ± 0.023
